Laboratory results: PubChem BioAssay (NCATS)
Several values for one entry are separate records, joined by “and”; a condition that tells them apart may be missing. Identical values can stand only once. Results filed as inconclusive are left out. Activity calls are given as the source filed them. The call rests on the fitted dose curve; in most records, active means well fitted activation curve with a large enough effect; inconclusive means small, poorly fitted or top-dose-only effect, or another doubt; inactive means no such curve, though single readings can be large or run the other way.

Test: Cell Proliferation Assay against the TMD8 Cell Line (Caspase readout at 8 hrs) (AID 651713)
Conditions: TMD8 lymphoma cells, caspase activation luminescence; series mostly up to 46.1 µM
Excerpt: One class of targeted therapeutics showing early clinical success in killing of ABC DLBCL lines are small molecule inhibitors of the Bruton tyrosine kinase (BTK) 11. Thus, we chose to investigate what additional compounds, if any, would synergize with the BTK inhibitor Ibrutinib (PCI-32765).
Prior to any combination assays, using an NCATS developed oncology compound library called the Mechanism of Interrogation Plate (MIPE), two well studied ABC DLBCL lines (TMD8 and HBL1) were screened using a cell viability assay (CellTiterGlo) and a 12-point titration series for each single agent. These initial experiments offered insight into the concentration range that offered the best coverage of activity and non-activity to assure relevant data is generated. In addition to the viability signature associated with this library, we examined the apoptotic response of each agent versus the TMD8 line as judged by caspase 3/7 activation. Activity was assayed at both 8 and 16 hour time-points to gain an appreciation of which agents induced an apoptotic response in a reasonable timeframe from a therapeutic exposure perspective. MIPE was also assayed for single agent viability in a human mesenchymal stem cell (hMSC) line as a surrogate of each library members potential therapeutic index.
The combination plates were then generated by choosing 20 of the best compounds from this single agent screen and plated in the presence of the BTK inhibitor. The first analysis was carried out using 6x6 dose response blocks for each of the 20 compounds. […] In addition to the cell viability assay, the parallel caspase 3/7 activation and viability in hMSC assays were carried out in the 10x10 format.
A total of 500 log growing TMD8 cells are seeded per well in 5 uL of a RPMI with glutamine (or Glutamax), without phenol red plus 5% FBS and 1X Pen/Strep into 1536 -solid white high base tissue culture treated Greiner One Bio Plates (789173-F) using a multidrop combi dispenser and a small sterile cassette. Compounds and controls totaling 23nL per well (negative control DMSO and positive control 9.2 uM Bortezomib-final) are immediately added to the plates using a 1536 head pin tool from Kalypsys. The plates are then covered with stainless steel gasket lids from Kalypsys and incubated for either 8 hours at 37C under 95% relative humidity with 5% CO2. After the desired incubation time, the plates are removed and allowed to reach room temperature before 3 uL of the Caspase Glo reagent (Promega) is added using an Aurora Flying Reagent Dispenser Bioraptor. The plates are then spun at 1000 rpms to remove bubbles and incubated for 15 minutes at room temperature before read on a ViewLux using a luminescent filter with a 10 second exposure. The relative luciferase units are used to calculated percent activity using DMSO as 0% and Bortezomib as 100%.
Potency means the concentration at half of the fitted maximal effect.

Row | Compound | Potency
1 | CC(C)CC(=O)Nc1n[nH]c2c1CN(C(=O)C1CCN(C)CC1)C2(C)C | 2.35 µM (active)
2 | Cc1cn(-c2cc(NC(=O)c3ccc(C)c(Nc4nccc(-c5cccnc5)n4)c3)cc(C(F)(F)F)c2)cn1 | inactive
3 | Cc1ccc(C(N)=O)cc1Nc1nccc(-c2cn(C(C)C)c3cnccc23)n1 | 14.8 µM (active)
4 | CC(NCc1ccc2c(c1)nc(NC(=O)c1ccc(-c3cn[nH]c3)s1)n2CC(C)(C)O)C(C)(C)C (stereo not given) | 0.332 µM (active)
5 | N#Cc1c(O)c2c(-c3ccc(-c4ccccc4O)cc3)csc2[nH]c1=O | inactive
6 | CC(C)(C)c1cnc(CSc2cnc(NC(=O)C3CCNCC3)s2)o1 | 0.0935 µM (active)
7 | Nc1cc(C(F)(F)F)c(-c2cc(N3CCOCC3)nc(N3CCOCC3)n2)cn1 | 20.9 µM (active)
8 | CN1CCN(c2ccc3nc(-c4c(N)c5c(F)cccc5[nH]c4=O)[nH]c3c2)CC1 | 18.7 µM (active)
9 | COc1cc(OC2CCN(C)CC2)ccc1Nc1ncc2c(n1)n(C1CCCC1)c(=O)n2C | 10.5 µM (active)
10 | CN1CC[C@@H](c2c(O)cc(O)c3c(=O)cc(-c4ccccc4Cl)oc23)[C@@H](O)C1 | 0.0743 µM (active)
11 | O=c1[nH]nc(Sc2ncc([N+](=O)[O-])s2)n1-c1ccc2c(c1)OCCO2 | inactive
12 | CC1(C)CCC(c2ccc(Cl)cc2)=C(CN2CCN(c3ccc(C(=O)NS(=O)(=O)c4ccc(N[C@H](CCN5CCOCC5)CSc5ccccc5)c(S(=O)(=O)C(F)(F)F)c4)cc3)CC2)C1 | 29.6 µM (active)
13 | Cc1[nH]nc2ccc(-c3cncc(OC[C@@H](N)Cc4ccccc4)c3)cc12 | 2.35 µM (active)
14 | C=CC(=O)Nc1cc2c(Nc3ccc(F)c(Cl)c3)ncnc2cc1C#CC(C)(C)N1CCN(C)CC1 | 5.26 µM (active)
15 | O=C(C=Cc1cccc(S(=O)(=O)Nc2ccccc2)c1)NO | inactive
16 | CC(=O)SC[C@@H](C)C(=O)N1CCC[C@H]1C(=O)N[C@@H](Cc1ccccc1)C(=O)O | inactive
17 | CN1CCN(c2cc(C(=O)Nc3ccc4c(c3)-c3c(c(C(N)=O)nn3-c3ccc(F)cc3)CC4)c(Cl)cn2)CC1 | 33.2 µM (active)
18 | O=C(C=Cc1c(C(=O)O)[nH]c2cc(Cl)cc(Cl)c12)Nc1ccccc1 | inactive
19 | COc1ccc(CC2SC(=O)NC2=O)cc1C(=O)NCc1ccc(C(F)(F)F)cc1 (stereo not given) | inactive
20 | Cc1ccc(C(=O)Nc2cccc(C(F)(F)F)c2)cc1-c1ccc2nc(NCCN3CCOCC3)ncc2c1 | 20.9 µM (active)

Row | Compound | Potency
21 | C[C@]1(CO)CN(c2cc(C(=O)Nc3ccc4c(c3)-c3c(c(C(N)=O)nn3-c3ccc(F)cc3)CC4)c(Cl)cn2)C[C@@]1(C)CO | 16.6 µM (active)
22 | CC(C)c1ccc(Cn2ccc3c4c(N)nc(NC5CC5)nc4ccc32)cc1 | 6.62 µM (active)
23 | CCN1CCN(CC(=O)Nc2ccc(-c3cccc4c(=O)cc(N5CCOCC5)oc34)c3sc4ccccc4c23)CC1 | 20.9 µM (active)
24 | CC(C)(O)CCc1ccc(OCc2cc(-c3cccc(OC(F)F)c3)c3ncccc3c2)cc1 | inactive
25 | O=C(NCCCNc1nc(Nc2cccc(NC(=O)N3CCCC3)c2)ncc1I)c1cccs1 | 26.4 µM (active) and 29.6 µM (active)
26 | O=C(NCCS(=O)(=O)c1ccc(C(F)(F)F)cn1)c1ccc(Cl)cc1 | inactive
27 | Nc1ccccc1NC(=O)c1ccc(CNc2nccc(-c3cccnc3)n2)cc1 | inactive
28 | COc1cc(=C2C=c3ccccc3=N2)[nH]c1=Cc1[nH]c(C)cc1C | inactive
29 | CCC[C@H](NC(=O)C(C#N)=Cc1cccc(Br)n1)c1ccccc1 | 1.87 µM (active)
30 | CC(=O)OCCN1C(=O)c2c(C)nc3ccc(S(=O)(=O)N4CCOCC4)cc3c2C1=O | inactive
31 | CCOc1cc2ncc(C#N)c(Nc3ccc(F)c(Cl)c3)c2cc1NC(=O)C=CCN(C)C | 16.6 µM (active)
32 | C1Cc2[nH]nc(-c3nn[nH]n3)c2C1 | inactive
33 | CCN(CC)CCCCNc1ncc2cc(-c3cc(OC)cc(OC)c3)c(NC(=O)NC(C)(C)C)nc2n1 | 26.4 µM (active)
34 | CCCCc1nc2cc(C=CC(=O)NO)ccc2n1CCN(CC)CC | inactive
35 | CN1CCC(CNc2ccc3ncc(-c4cccc(OC(F)(F)F)c4)n3n2)CC1 | 23.5 µM (active)
36 | O=C(O)c1ccc2c(c1)nc(Nc1cccc(Cl)c1)c1ccncc12 | inactive
37 | C=CC(=O)Nc1cc2c(Nc3ccc(F)c(Cl)c3)ncnc2cc1OCCCN1CCOCC1 | 14.8 µM (active)
38 | Nc1ccccc1NC(=O)c1ccc(CNC(=O)OCc2cccnc2)cc1 | inactive
39 | COC(=O)c1ccc2c(C(=Nc3ccc(N(C)C(=O)CN4CCN(C)CC4)cc3)c3ccccc3)c(O)[nH]c2c1 | 26.4 µM (active)
40 | CC(=O)c1c(C)c2cnc(Nc3ccc(N4CCNCC4)cn3)nc2n(C2CCCC2)c1=O | 33.2 µM (active)
